# Vif-APOBEC3G blk: qHTS for Inhibitors of Vif-A3G Interactions: qHTS. DNA dC->dU-editing enzyme APOBEC-3G (Homo sapiens), Q9HC16. HeLa A3G-eYFP + Vif (tagged APOBEC3G with the HIV-1 protein that degrades it), YFP fluorescence, overnight. Potency, µM (doses to about 46.1 µM), for inactives: at the highest dose activity, negative = active, hits mostly inhibitors. hit rate 0.076% among 410,000; also: potency is read from the fitted curve at half-maximal effect; % is scaled to controls: 0 for no effect and ±100 for the full control effect; nearly all actives have a fitted effect of over 60% in size
#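 Read-out is eYFP fluorescence (Ex 488/Em 500-530) from Vif-expressing HeLa A3G-eYFP cells; more signal means A3G escaped Vif-mediated degradation. Cells plated overnight, compound pinned in, incubated overnight at 37 deg C.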
# PTAP TSG101 blk: qHTS Assay for Iinhibitors of HIV-1 Budding by Blocking the Interaction of PTAP/TSG101. Fluorescence polarization, FITC-PTAP peptide / Tsg101 binding. Potency, µM (highest dose often 115 µM), inactives show at the highest dose activity change, negative = inhibition, actives largely listed as inhibitors. 340,000 tested, under 10 active. AID 493005, 2010; active = well fitted inhibition curve with a large enough effect in the main read-out, with a control signal flat, not every such curve was filed as active; inconclusive = small, poorly fitted or top-dose-only effect, or effect the other way, or a change in a side signal; inactive = no such curve, though single readings can be large or run the other way; also: potency is read from the fitted curve at half-maximal effect; % of control where 0% means no effect
#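 Fluorescence polarization binding of Tsg101 binding domain (10 uM final) to FITC-labeled PTAP peptide (50 nM final) in HEPES pH 7.5 buffer with NaCl, Tween 20, EDTA, TCEP. Compounds added before peptide; binding 20 min at RT.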
# ASM inhibitor: Inhibitors of Secretory Acid Sphingomyelinase (S-ASM): qHTS | hit rate 0.006% among 340,000 | AID 504937, 2011 | placental ASM, HMU-PC fluorogenic substrate, 60 min | Potency, µM (top dose mostly 57.5 µM), inactives show at the top dose activity change, negative = inhibition, most hits filed as inhibitors; also: potency is read from the fitted curve at half-maximal effect
#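 HMU-PC0 cleavage (9 uM final) by human placental ASM, 60 min at 37 °C following 10 min compound exposure at RT; stopped at pH 10, fluorescence Ex 386/Em 447 nm.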
# Vif-APOBEC3F blk: qHTS for Inhibitors of Vif-A3F Interactions: qHTS | hit rate 0.2% among 390,000 | HeLa A3F-eYFP + Vif (tagged APOBEC3F with the HIV-1 protein that degrades it), YFP fluorescence increase | Potency, µM (doses to about 46.1 µM), inactives show at the highest dose activity, negative = active; also: potency is read from the fitted curve at half-maximal effect; % of control where 0% means no effect; nearly all actives have a fitted effect of over 65% in size
#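 HeLa cells stably expressing A3F-eYFP plus Vif, plated and incubated overnight at 37 deg C, then exposed to compounds overnight at 37 deg C. Blocked degradation read as raised yellow fluorescence (Ex 488/Em 500-530).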
# Akt phos inh: HTS Assay for Inhibitors of Akt Phophorylation: Primary Screen. activity change, % for hits at 50 µM. hit rate 0.32% among 360,000. AID 651550, 2012. Neuro2A IGF-stimulated pAkt S473 HTRF, 20 min; hits give low values; in the data active = activity change below about -80%; inconclusive = mostly about -51% to -80%; also: % is scaled to controls: 0 for no effect and ±100 for the full control effect
#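 Single-point screen (50 µM final compound) in Neuro2A cells stimulated 20 min with 6 nM IGF at 37 deg C. After lysis, Ser473-phosphorylated Akt read by HTRF (ex 330 nm, em 615/665 nm) as the 665/615 ratio.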
# 12-LOX inh: Primary qHTS assay for inhibitors of human arachidonate 12S-lipoxygenase (ALOX12): Round 2; AID 1671190, 2021; purified 12hLO, xylenol orange hydroperoxide absorbance; Polyunsaturated fatty acid lipoxygenase ALOX12 (Homo sapiens), P18054; Potency, µM (series often up to 108 µM), for inactives: at the top dose activity change, negative = inhibition, usual class: inhibitors; hit rate 1.1% among 580,000; also: potency is read from the fitted curve at half-maximal effect; % is scaled to controls: 0 for no effect and ±100 for the full control effect
# Target sequence (P18054 whole entry, looked up): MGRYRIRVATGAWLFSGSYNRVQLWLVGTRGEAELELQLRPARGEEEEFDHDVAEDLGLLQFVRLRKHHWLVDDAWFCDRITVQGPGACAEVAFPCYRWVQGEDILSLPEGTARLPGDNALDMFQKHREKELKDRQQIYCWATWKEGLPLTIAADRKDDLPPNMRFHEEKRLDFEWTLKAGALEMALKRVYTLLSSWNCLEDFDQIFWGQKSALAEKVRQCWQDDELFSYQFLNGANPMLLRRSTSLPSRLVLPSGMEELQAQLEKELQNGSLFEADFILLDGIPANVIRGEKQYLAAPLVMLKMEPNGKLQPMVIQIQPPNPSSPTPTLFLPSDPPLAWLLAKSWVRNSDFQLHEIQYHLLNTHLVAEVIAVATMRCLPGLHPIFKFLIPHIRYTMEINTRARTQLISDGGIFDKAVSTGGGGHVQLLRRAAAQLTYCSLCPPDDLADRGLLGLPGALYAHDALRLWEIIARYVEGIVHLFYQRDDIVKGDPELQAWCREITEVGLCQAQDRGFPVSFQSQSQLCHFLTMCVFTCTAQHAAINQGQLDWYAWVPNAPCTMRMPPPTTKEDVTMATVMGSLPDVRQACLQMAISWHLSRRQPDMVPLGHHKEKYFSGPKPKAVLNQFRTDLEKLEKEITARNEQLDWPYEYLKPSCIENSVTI
#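 Purified human 12hLO at 150 nM in 25 mM Hepes, 0.01% Triton X-100, pH 7.0, preincubated 15 min at room temperature with compound. Reaction started with 40 uM arachidonic acid, 30 min at room temperature. Hydroperoxide measured by Fe-xylenol orange, 573/405 nm absorbance ratio.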
# The depositor's hits bear a star; i = inactive; ? = inconclusive; · = no result shown. This is a sample that favours compounds with a hit; in the whole collection about 1.4% have one here. Unless noted, calls follow the shape of the dose curve; as a rule, active = well fitted curve in the direction sought with a large enough effect; inconclusive = small, poorly fitted or top-dose-only effect, or another doubt; inactive = no such curve, though single readings can be large; an effect the other way counts as inactive or inconclusive.
SMILES,Vif-APOBEC3G blk,PTAP TSG101 blk,ASM inhibitor,Vif-APOBEC3F blk,Akt phos inh,12-LOX inh
Cc1ncsc1CCC(=O)N1CCC2(CCNCC2)CC1,·,·,·,·,·,16µM*
Nc1nc(N)c2cc(CNc3ccc(Cl)c(Cl)c3)ccc2n1,-5%,·,·,-1%,i,5.6µM*
CCc1c(C)sc(NC(C)=O)c1C#N,·,·,·,·,·,32µM*
COc1ccc(CNc2ncc(-c3ccccc3)n2C)cc1,2%,-11%,-2%,-6%,i,?
CC(=NNC(=S)N1CCC1)c1ccccn1,?,-1%,2%,8%,i,50µM*
CC1=C/C(=N\NC(=S)NCCc2ccccc2)CC(C)(C)C1,1%,-1%,-3%,13%,i,4.5µM*
COc1ccc(-c2cc(C(F)(F)F)c(C#N)c(=O)[nH]2)cc1,-3%,-1%,i,11%,i,-1%
CC(NC(=O)c1ccc2c(c1)NC(=O)CO2)c1cccs1 (stereo unspecified),·,·,·,·,·,1%
CCC1S/C(=C(\C#N)C(=O)NCc2ccco2)N(c2ccc(F)cc2)C1=O (stereo unspecified),0%,-1%,0%,-1%,i,-2%
Cc1ccc(-n2c(SCC(=O)NC(N)=O)nnc2N2CCCCC2)cc1,·,·,·,·,·,-5%
N=C1S/C(=C\c2ccc(-c3ccccc3C(=O)O)o2)C(=O)N1c1ccc2c(c1)OCO2,0%,-3%,-3%,-5%,i,14µM*
COc1ccc(C(=S)N2CCOCC2)cc1OC(=O)c1ccc([N+](=O)[O-])cc1,7%,-4%,-3%,-12%,i,25µM*
CCOC(=O)c1cc(-c2ccccc2)sc1NC(=O)C(C)C,0%,0%,-1%,4%,i,-17%
S=C1NC2=C(CCc3ccccc32)C(c2ccc(Cl)cc2)N1 (stereo unspecified),·,·,·,·,·,28µM*
O=C1CCCC2=C1C(c1ccccc1)c1c([nH]n(-c3ccccc3)c1=O)N2 (stereo unspecified),·,·,·,·,·,-11%
FC(F)(F)c1cccc(N2CCN(C(=S)NC3CCCC3)CC2)c1,-6%,1%,-5%,·,i,-18%
Cc1nc(C#N)c(N/N=C/c2cccc(Cl)c2)o1,0%,-2%,0%,1%,i,40µM*
Cc1ccc(CNC(=O)CN2NS(=O)(=O)c3ccccc3C2=O)cc1,-3%,·,·,-1%,i,20µM*
Cc1ccc(S(=O)(=O)N2[C@@H]3CC[C@H]2CC(NC(=O)c2ccncc2)C3)c(C)c1 (stereo partly specified),·,·,·,·,·,18µM*
CN(C(=O)Nc1ccc(Cl)cc1)C(c1ccc(Cl)cc1)c1nccn1C (stereo unspecified),·,·,·,·,·,-30%
CCCC[C@@H]1CNC(=S)N1CCC12CC3CC(CC(C3)C1)C2,1%,-5%,-4%,-14%,i,35µM*
CCOc1c(Br)cc(C(=O)Nc2nnc(C3CC3)s2)cc1OC,·,·,·,·,·,9%
CCn1cnc2c1c(=O)n(CC(=O)N1c3ccccc3CCC1C)c(=O)n2Cc1ccccc1 (stereo unspecified),·,·,·,·,·,-4%
Cc1ccc(/C(O)=C2\C(=O)C(=O)N(CC(C)O)C2c2cccc(F)c2)cc1 (stereo unspecified),0%,-2%,-1%,2%,-113%*,18µM*
COc1cc(CO)cc(-c2cc(CO)cc(OC)c2OC)c1OC,-3%,2%,2%,5%,-107%*,38%
SMILES,Vif-APOBEC3G blk,PTAP TSG101 blk,ASM inhibitor,Vif-APOBEC3F blk,Akt phos inh,12-LOX inh
COc1ccc(C)cc1-n1c(-c2ccncc2)n[nH]c1=S,0%,-4%,-1%,0%,i,-9%
Cc1ccc(C)c(OCCOC(=O)c2ccc(CS(C)(=O)=O)cc2)c1,·,·,·,·,·,-4%
CC(=O)NC(=S)Nc1ccc(NC(=S)NC(=O)/C=C/c2ccco2)cc1,-6%,-3%,-2%,4%,i,9%
Cc1ccc(Oc2nc3ccccn3c(=O)c2/C=C(\C#N)c2nc3ccccc3s2)c(C)c1,2%,·,·,-7%,·,4µM*
S=C(Nc1ccc(Oc2ccc(NC(=S)NC3CCCCC3)cc2)cc1)NC1CCCCC1,2%,-4%,2%,?,i,11µM*
COc1cccc(/C=N/NC(N)=S)c1OCc1ccccc1Cl,0%,-2%,0%,-27%,i,28µM*
CCN1c2ccccc2NC2C1C(C(C)=O)C(=O)N2c1ccc(Cl)cc1 (stereo unspecified),?,0%,11%,22µM*,i,?
NC(=O)c1nn(CC(=O)Nc2cccc3cccnc23)c(=O)c2ccccc12,·,·,·,·,·,7%
COc1ccc(C(=S)N2CCOCC2)cc1OC(=O)c1cccc([N+](=O)[O-])c1,-7%,-2%,-3%,2%,i,-17%
Cc1ccc(CNc2nc3ccccc3nc2NS(=O)(=O)c2ccc(C)cc2)cc1,·,·,·,·,·,-5%
Cc1ccc(N/N=C/c2cccnc2)cc1,-12%,0%,-4%,-4%,i,40µM*
O=c1oc(-c2ccc(O)c(O)c2)cc2cc(O)cc(O)c12,-20%,2%,-4%,-7%,i,2.5µM*
Cc1cccc(-c2noc(-c3ccc(NCc4ccco4)c([N+](=O)[O-])c3)n2)c1,1%,·,·,10µM*,·,-8%
O=C(NC(=S)Nc1ccc(N2CCOCC2)c(Cl)c1)c1cncc(Br)c1,0%,-6%,-6%,-2%,i,?
Cc1ccc(-c2n[nH]c(=S)n2Cc2ccccc2)cc1,0%,1%,-6%,-17%,i,40µM*
N#CC1=C(N)N(c2ccccc2)C2=C(C(=O)OC2)C12C(=O)N(Cc1ccccc1)c1ccccc12 (stereo unspecified),·,·,·,·,·,-4%
Cc1cccc(C(=O)NNC(=S)NC(=O)c2ccc(C(C)(C)C)cc2)c1,·,·,·,·,·,18µM*
CC(NC(=O)c1ccc2c(c1)NC(=O)CCS2)c1ccncc1 (stereo unspecified),·,·,·,·,·,8.9µM*
Cc1nc(NC(=O)CSc2nnnn2C)sc1C,0%,0%,3%,-5%,i,-22%
